Records with an inconclusive call do not appear. Activity calls are given as the source filed them. Unless noted, the call rests on the fitted dose curve.
Columns and labels:
[1] = Nuclear factor erythroid 2-related factor 2/antioxidant responsive element (Nrf2/ARE) small molecule agonists: luciferase reporter gene qHTS assay in human keratinocytes (AID 1919969); further: nearly all actives have a fitted effect of over 35% in size; further: potency means the concentration at half of the fitted maximal effect
[2] = molecular target: Gonadotropin-releasing hormone receptor (Homo sapiens) (UniProt P30968); test: Human gonadotropin-releasing hormone receptor (GnRHR) small molecule agonists, calcium flux assay in GnRHR-HEK293 cells (AID 1920063); further: nearly all actives have a fitted effect of over 35% in size
Gonadotropin-releasing hormone receptor (Homo sapiens), sequence (P30968 whole entry, looked up): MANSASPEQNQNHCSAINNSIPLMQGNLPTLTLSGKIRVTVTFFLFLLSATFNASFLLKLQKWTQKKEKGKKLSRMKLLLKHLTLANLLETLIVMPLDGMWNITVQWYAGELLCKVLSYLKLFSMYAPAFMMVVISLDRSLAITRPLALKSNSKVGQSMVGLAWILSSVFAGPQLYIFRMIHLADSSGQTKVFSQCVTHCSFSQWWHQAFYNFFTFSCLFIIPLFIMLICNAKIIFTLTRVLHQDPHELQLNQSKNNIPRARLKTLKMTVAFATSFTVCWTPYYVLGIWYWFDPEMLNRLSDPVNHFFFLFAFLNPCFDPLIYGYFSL
Method in brief: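 Compounds dissolved in DMSO are pin-transferred onto dye-loaded GnRHR-HEK293 cells, which were seeded 18 h before at 37 C/5% CO2. Calcium signal is read as fluorescence intensity at 1 s intervals for 3 min.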

[3] = molecular target: KiSS-1 receptor (Homo sapiens) (UniProt Q969F8); test: Human kisspeptin (KISS1R) small molecule agonists, calcium flux assay in KISS1R-HEK293 cells (AID 1920064; active means well fitted activation curve with a large enough effect in the repeat runs)
KiSS-1 receptor (Homo sapiens), sequence (Q969F8 whole entry, looked up): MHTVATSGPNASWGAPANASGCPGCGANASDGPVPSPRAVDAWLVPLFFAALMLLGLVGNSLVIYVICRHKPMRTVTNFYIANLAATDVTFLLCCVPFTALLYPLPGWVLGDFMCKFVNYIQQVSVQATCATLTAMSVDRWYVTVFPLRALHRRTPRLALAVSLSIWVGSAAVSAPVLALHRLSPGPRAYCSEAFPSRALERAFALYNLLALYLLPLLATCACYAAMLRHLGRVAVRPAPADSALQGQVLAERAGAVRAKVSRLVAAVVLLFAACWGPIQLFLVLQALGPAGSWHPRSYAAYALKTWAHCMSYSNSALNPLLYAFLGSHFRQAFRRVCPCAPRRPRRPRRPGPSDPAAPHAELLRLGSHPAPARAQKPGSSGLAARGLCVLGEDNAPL
Method in brief: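 Cell line: HEK293, stable human KISS1R. Dye loading 1 h at 37 C after 18 h culture. Read: kinetic fluorescence, 480/540 nm, 3 min at 1 s intervals.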

[4] = G protein-coupled receptor (GPCR) small molecule agonists, calcium flux assay: HEK293 wild type cell line counter screen (AID 1920065)
Method in brief: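 Tox21 10K compounds, 15 concentrations each in triplicate, pin-transferred in DMSO onto dye-loaded cells; kinetic read at 480/540 nm for 3 min, 1 s intervals.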

[5] = p53 small molecule agonists, cell-based qHTS assay with rat liver microsomes (AID 1963578)
Method in brief: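 Quantitative HTS of the Tox21 10K library: p53RE-bla cells, rat liver microsomes plus NADPH at 0.5 mg/mL final each, 16 h at 37 C, beta-lactamase fluorescence detection.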

[6] = p53 small molecule agonists, cell-based qHTS assay with human liver microsomes: qHTS cell viability counter screen (AID 1963579); further: nearly all actives have a fitted effect of over 45% in size; further: potency means the concentration at half of the fitted maximal effect
Method in brief: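 Viability of p53RE-bla cells is measured as CellTiter-Glo luminescence following a 16 h, 37 C incubation with compound, liver microsomes from human donors and NADPH.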

[7] = p53 small molecule agonists, cell-based qHTS assay with rat liver microsomes: qHTS cell viability counter screen (AID 1963580); further: nearly all actives have a fitted effect of over 45% in size; further: potency means the concentration at half of the fitted maximal effect
Method in brief: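 Rat liver microsome (0.5 mg/mL final) and NADPH (0.5 mg/mL final) co-incubation with compounds for 16 h at 37 C on HCT-116 p53RE-bla cells; cytotoxicity taken from intracellular ATP luminescence.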

[8] = p53 small molecule agonists, cell-based qHTS assay: qHTS cell viability counter screen (AID 1963581); further: nearly all actives have a fitted effect of over 45% in size; further: potency means the concentration at half of the fitted maximal effect
Method in brief: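 ATP content measured by luminescence in HCT-116 p53RE-bla cells treated 16 h at 37 C, same wells as the reporter screen.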

[9] = molecular target: 5-hydroxytryptamine receptor 2A (Homo sapiens) (UniProt P28223); test: 5-hydroxytryptamine receptor 2A (HTR2A) small molecule antagonists, cell-based qHTS assay (AID 1963586); further: nearly all actives have a fitted effect of over 45% in size; further: potency means the concentration at half of the fitted maximal effect
5-hydroxytryptamine receptor 2A (Homo sapiens), sequence (P28223 whole entry, looked up): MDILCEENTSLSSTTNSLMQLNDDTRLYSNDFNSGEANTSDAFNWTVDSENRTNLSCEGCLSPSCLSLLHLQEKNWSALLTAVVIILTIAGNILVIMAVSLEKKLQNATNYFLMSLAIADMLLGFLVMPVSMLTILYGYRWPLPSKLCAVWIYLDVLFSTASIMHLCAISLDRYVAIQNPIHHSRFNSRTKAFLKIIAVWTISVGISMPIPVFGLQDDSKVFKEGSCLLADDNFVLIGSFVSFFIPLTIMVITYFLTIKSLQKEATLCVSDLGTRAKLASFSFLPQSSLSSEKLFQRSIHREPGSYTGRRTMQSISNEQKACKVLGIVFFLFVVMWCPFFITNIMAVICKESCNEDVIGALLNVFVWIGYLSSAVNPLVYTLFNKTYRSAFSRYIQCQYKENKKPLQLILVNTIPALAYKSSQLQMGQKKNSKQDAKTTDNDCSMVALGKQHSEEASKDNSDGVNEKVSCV
Method in brief: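 CHO cells stably expressing human HTR2A were plated for 18 h at 37 C, then loaded with calcium dye for 1 h. Compounds were preincubated 5 min at room temperature before DOI (4 nM solution) was added. Kinetic fluorescence was read for 3 min.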

[10] = molecular target: Muscarinic acetylcholine receptor M1 (Homo sapiens) (UniProt P11229); test: Cholinergic receptor muscarinic 1 (CHRM1) small molecule agonists, cell-based qHTS assay (AID 1963589); further: nearly all actives have a fitted effect of over 35% in size
Muscarinic acetylcholine receptor M1 (Homo sapiens), sequence (P11229 whole entry, looked up): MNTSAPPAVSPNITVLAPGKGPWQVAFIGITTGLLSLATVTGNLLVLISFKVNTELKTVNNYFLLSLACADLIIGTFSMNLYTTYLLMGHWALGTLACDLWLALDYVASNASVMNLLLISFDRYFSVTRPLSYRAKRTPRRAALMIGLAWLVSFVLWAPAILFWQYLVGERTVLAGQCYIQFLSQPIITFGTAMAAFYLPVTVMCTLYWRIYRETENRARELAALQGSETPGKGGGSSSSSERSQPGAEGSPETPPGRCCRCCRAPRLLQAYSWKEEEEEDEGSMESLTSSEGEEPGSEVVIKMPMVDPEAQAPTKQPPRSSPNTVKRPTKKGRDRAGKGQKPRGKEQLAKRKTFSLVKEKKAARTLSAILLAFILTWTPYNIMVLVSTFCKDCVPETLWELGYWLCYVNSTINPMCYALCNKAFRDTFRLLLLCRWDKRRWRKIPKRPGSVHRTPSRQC
Method in brief: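 Homogeneous fluorescence calcium flux, agonist mode. Human M1-expressing CHO cells; compound dosed at 15 concentrations, three independent runs; signal sampled every 1 sec.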

[11] = cAMP Responsive Elements (CRE) small molecule antagonists, cell-based qHTS assay (AID 1963591; active means well fitted inhibition curve with a large enough effect in the signal ratio in the repeat runs, not every such curve was filed as active; the % refers to the signal ratio)
Method in brief: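 First, CRE-bla HEK293T cells settled 18 h at 37 C. Next, compound and 0.25 uM final NKH477 were applied for 3 h. Last, LiveBLAzer B/G substrate was loaded for 2 h at room temperature.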

[12] = molecular target: D(2) dopamine receptor (Homo sapiens) (UniProt P14416); test: Dopamine D2 receptor (DRD2) small molecule agonists, cell-based qHTS assay (AID 1963594); further: nearly all actives have a fitted effect of over 35% in size; further: potency means the concentration at half of the fitted maximal effect
D(2) dopamine receptor (Homo sapiens), sequence (P14416 whole entry, looked up): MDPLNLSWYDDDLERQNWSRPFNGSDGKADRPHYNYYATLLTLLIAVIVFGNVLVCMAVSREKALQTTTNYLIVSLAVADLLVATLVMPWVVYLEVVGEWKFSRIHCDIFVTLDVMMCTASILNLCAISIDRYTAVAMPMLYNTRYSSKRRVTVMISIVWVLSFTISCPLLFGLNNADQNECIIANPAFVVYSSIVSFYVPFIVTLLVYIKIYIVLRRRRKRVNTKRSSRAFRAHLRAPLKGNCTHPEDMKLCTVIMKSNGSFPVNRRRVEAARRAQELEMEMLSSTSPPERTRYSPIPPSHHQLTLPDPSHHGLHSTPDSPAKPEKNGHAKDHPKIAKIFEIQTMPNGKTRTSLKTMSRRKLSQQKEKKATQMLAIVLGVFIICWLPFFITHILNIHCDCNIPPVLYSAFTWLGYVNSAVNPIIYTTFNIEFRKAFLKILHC
Method in brief: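 cAMP accumulation in DRD2-HEK293 cells measured by HTRF after 1 h detection; compounds added 10 min before NKH477 (200nM […]) forskolin-analogue stimulation, 30 min at room temperature, with Ro20-1724 present at 0.1 mM final.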

[13] = molecular target: D(2) dopamine receptor (Homo sapiens) (UniProt P14416); test: Dopamine D2 receptor (DRD2) small molecule antagonists, cell-based qHTS assay (AID 1963595; active means well fitted inhibition curve with a large enough effect in the signal ratio in the repeat runs, with a control signal flat; the % refers to the signal ratio)
Method in brief: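 Antagonist mode in DRD2-HEK293 cells: after compound addition with 0.1 mM Ro20-1724, cells received quinpirole (12 nM) and NKH477 (200 nM) for 30 min at room temperature; HTRF cAMP read after 1 h detection.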

[14] = p53 small molecule agonists, cell-based qHTS assay (AID 1963582; active means well fitted activation curve with a large enough effect in the signal ratio in the repeat runs, not every such curve was filed as active; the % refers to the signal ratio; further: potency means the concentration at half of the fitted maximal effect)
Method in brief: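 16 h compound exposure (37 C) of p53 response element–bla cells, preceded by 5 h recovery at 37 C/5% CO2; read-out via LiveBLAzer B/G FRET substrate, 2 h RT, fluorescence intensity.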

[15] = molecular target: 5-hydroxytryptamine receptor 2A (Homo sapiens) (UniProt P28223); test: 5-hydroxytryptamine receptor 2A (HTR2A) small molecule agonists, cell-based qHTS assay (AID 1963587); further: nearly all actives have a fitted effect of over 30% in size; further: potency means the concentration at half of the fitted maximal effect
Method in brief: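 Kinetic calcium-flux fluorescence (2 min, 1 sec intervals) after compound addition in agonist mode. HTR2A-CHO cells were cultured 18 h, then dye-loaded 1 h at 37 C.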

[16] = molecular target: Muscarinic acetylcholine receptor M1 (Homo sapiens) (UniProt P11229); test: Cholinergic receptor muscarinic 1 (CHRM1) small molecule antagonists, cell-based qHTS assay (AID 1963588); further: nearly all actives have a fitted effect of over 40% in size; further: potency means the concentration at half of the fitted maximal effect
Method in brief: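 Compounds were tested at 15 concentrations in three independent runs. Dye-loaded CHRM1-CHO cells were exposed 5 min at room temperature before stimulation by acetylcholine added at 50nM. Intracellular calcium was read kinetically on FDSS for 3 min.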

[17] = cAMP Responsive Elements (CRE) small molecule agonists, cell-based qHTS assay (AID 1963590); further: potency means the concentration at half of the fitted maximal effect
Method in brief: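 HEK 293T cells stably bearing CRE-bla were plated at 2,000 cells per well and rested 18 h. Compounds, positive controls or DMSO were added for 3 h at 37 C. LiveBLAzer B/G substrate was then loaded for 2 h at room temperature.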

[18] = molecular target: Beta-2 adrenergic receptor (Homo sapiens) (UniProt P07550); test: Adrenergic beta2 receptor (ADRB2) small molecule antagonists, cell-based qHTS assay (AID 1963592); further: nearly all actives have a fitted effect of over 50% in size; further: potency means the concentration at half of the fitted maximal effect
Beta-2 adrenergic receptor (Homo sapiens), sequence (P07550 whole entry, looked up): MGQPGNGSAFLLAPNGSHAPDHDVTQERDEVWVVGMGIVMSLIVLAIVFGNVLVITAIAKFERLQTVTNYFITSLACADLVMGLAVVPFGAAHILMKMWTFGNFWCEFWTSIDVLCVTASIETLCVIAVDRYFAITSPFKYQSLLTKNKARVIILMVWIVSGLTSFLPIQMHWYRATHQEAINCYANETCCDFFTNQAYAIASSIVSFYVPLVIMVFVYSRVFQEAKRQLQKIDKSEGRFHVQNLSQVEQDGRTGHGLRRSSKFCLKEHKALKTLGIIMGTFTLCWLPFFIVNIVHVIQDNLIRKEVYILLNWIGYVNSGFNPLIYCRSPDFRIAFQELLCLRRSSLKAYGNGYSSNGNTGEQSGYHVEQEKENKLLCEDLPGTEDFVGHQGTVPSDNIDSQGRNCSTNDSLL
Method in brief: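 Assay format: CHO-ADRB2 cells, 18-20hr seeding at 37C/5% CO2, then compound plus 1nM isoproterenol agonist mix for 0.5hr RT. Homogeneous time-resolved fluorescence cAMP detection after 1hr, expressed as 665/615 nm ratio.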

[19] = molecular target: Beta-2 adrenergic receptor (Homo sapiens) (UniProt P07550); test: Adrenergic beta2 receptor (ADRB2) small molecule agonists, cell-based qHTS assay (AID 1963593);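 further: CHO cells stably overexpressing human ADRB2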
Method in brief: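 CHO cells stably over-expressing ADRB2 were plated overnight at 37C, then dosed with compounds plus a stimulation mix containing 100uM IBMX and 25uM Ro-20-1724 for 0.5hr at room temperature. cAMP was measured by HTRF competition, 1hr.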

Measured: Potency

C#C[C@]1(OC(C)=O)CC[C@H]2[C@@H]3CCC4=C/C(=N/O)CC[C@@H]4[C@H]3CC[C@@]21CC
not listed: [14] | [15] | [16] | [17] | [18] | [19]
inactive: all other assays above

CCCCNC(=O)NCCCC
not listed: [7] | [13]
inactive: all other assays above

O=C(CCCN1CCN(c2ccc(F)cc2)CC1)NC1c2ccccc2CSc2ccccc21 (centres undefined)
active: [18] 7.5 µM
not listed: [9] | [11] | [13] | [14] | [16] | [17] | [19]
inactive: all other assays above

COc1ccc(C(=O)/C(Br)=C\C(=O)O)cc1
active: [1] 54.5 µM | [6] 45.8 µM | [14] 32.4 µM
not listed: [8] | [11] | [12] | [16] | [17]
inactive: all other assays above

CCCCCCC(C)OC(=O)COc1nc(F)c(Cl)c(N)c1Cl (centres undefined)
not listed: [8] | [11] | [17] | [19]
inactive: all other assays above

CCOc1cccc(-n2cc(C(=O)N3CCN(c4cc(C(=O)O)c5ccccc5c4)CC3)nc2-c2ccc(C)cc2)c1
active: [6] 17.4 µM | [7] 24.6 µM | [8] 24.6 µM | [15] 0.0933 µM | [12] 65.5 µM
inactive: [1] | [2] | [3] | [4] | [5] | [10] | [13]

C=CCOC(=O)c1ccc(C(=O)OCC=C)c(C(=O)OCC=C)c1
active: [9] 33.4 µM
not listed: [5] | [14]
inactive: all other assays above

O=[N+]([O-])c1cc(N(CCO)CCO)ccc1NCCO
not listed: [12] | [13] | [14] | [15] | [18] | [19]
inactive: all other assays above

Cc1cccc(C)c1NC(=O)CN1CCN(CCCC(c2ccc(F)cc2)c2ccc(F)cc2)CC1
active: [9] 8.18 µM
not listed: [7] | [11] | [13] | [19]
inactive: all other assays above

O=c1[nH]c2ccc(S(=O)CCN3CCC(Cc4ccc(F)cc4)CC3)cc2o1 (centres undefined)
active: [1] 61.1 µM | [16] 14.9 µM
not listed: [6] | [8] | [11] | [12] | [13] | [17]
inactive: all other assays above

COc1cccc2sc(N)nc12
not listed: [5] | [12] | [14] | [19]
inactive: all other assays above

CN(C)c1ccc(O)c2c1C[C@H]1C[C@H]3[C@H](N(C)C)C(=O)C(C(N)=O)=C(O)[C@@]3(O)C(=O)C1=C2O
not listed: [5] | [14] | [18] | [19]
inactive: all other assays above

CC(C)C(OC(=O)c1ccccc1)C(C)(C)COC(=O)c1ccccc1 (centres undefined)
active: [1] 30.6 µM
not listed: [14] | [17]
inactive: all other assays above

S=c1[nH]c2ccccc2s1
active: [1] 21.7 µM | [17] 48.6 µM
inactive: [2] | [3] | [4] | [5] | [9] | [15] | [10]

CCCC(CC)CCCCCCCN (centres undefined)
active: [9] 24.2 µM | [15] 44.7 µM | [16] 4.84 µM
not listed: [5] | [17] | [19]
inactive: all other assays above

CC1=CC(C)C(C=O)C(C)C1 (centres undefined)
not listed: [8] | [15] | [16]
inactive: all other assays above

Source: PubChem BioAssay (Tox21)
